Most compounds without a hit are left out; they make up all but 8.3% or so of the library.
RORg inh: ROR gamma (mouse) transcription inhibition; Drosophila S2 Gal4-RORgamma UAS-luciferase reporter, 20 h; Potency, µM (doses to about 53.6 µM), inactives show at the highest dose activity change, negative = inhibition, most hits filed as inhibitors; hit rate 5.4% among 310,000; AID 2551; further: potency means the concentration at half of the fitted maximal effect; on the % scale 0 is the no-effect control and ±100 the full control effect; nearly all actives have a fitted effect of over 60% in size
Target sequence (P51450 whole entry, looked up, the tested form may be a part): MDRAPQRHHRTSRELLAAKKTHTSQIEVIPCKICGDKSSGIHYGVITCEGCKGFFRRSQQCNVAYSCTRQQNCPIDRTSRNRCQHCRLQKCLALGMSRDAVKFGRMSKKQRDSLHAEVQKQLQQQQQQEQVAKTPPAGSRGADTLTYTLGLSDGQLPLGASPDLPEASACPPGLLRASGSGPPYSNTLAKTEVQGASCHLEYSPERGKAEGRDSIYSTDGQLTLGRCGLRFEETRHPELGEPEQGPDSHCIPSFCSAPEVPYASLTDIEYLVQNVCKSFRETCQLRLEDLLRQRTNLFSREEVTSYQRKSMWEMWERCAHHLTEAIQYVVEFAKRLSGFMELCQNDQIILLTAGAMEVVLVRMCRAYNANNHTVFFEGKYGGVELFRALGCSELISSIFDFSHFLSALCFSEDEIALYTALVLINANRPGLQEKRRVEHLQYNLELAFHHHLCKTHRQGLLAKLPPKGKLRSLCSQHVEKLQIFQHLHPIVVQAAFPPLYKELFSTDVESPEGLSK
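Luminescence from a UAS-regulated Photinus luciferase reporter in stably transfected Drosophila Schneider cells is measured; decreased signal marks ROR gamma inhibition. Fusion expression is induced by 700 uM copper sulfate for 20 hr.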
BCR signal inh: chronic active BCR signaling inhibition; AID 493014; ABC-DLBCL IkBa-CBG/CBR reporter, luminescence ratio, 4 h; Potency, µM (titrated, usually from 46.1 µM), for the others: at the highest dose activity change, negative = inhibition, usual class: inhibitors; hit rate 0.05% among 340,000; active means well fitted inhibition curve with a large enough effect in the signal ratio, with a control signal flat, not every such curve was filed as active; inconclusive means small, poorly fitted or top-dose-only effect, or effect the other way, or a change in a side signal; the % refers to the signal ratio;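 further: potency means the concentration at half of the fitted maximal effect; plate controls were basal doxycycline-induced cells for no effect and cells given 10 µM MG132 for full effect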
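TMD8 human ABC-DLBCL cells with doxycycline-inducible IκBα–green luciferase fusion and unfused red luciferase, in 0.5% FBS medium; compounds up to 46 uM, 4 h at 37C. Green/red luminescence ratio, filter-overlap corrected, fitted to concentration-response curves.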
SW480 rereplic: induces DNA re-replication in SW480 colon adenocarcinoma cells; SW480 DNA re-replication, Hoechst DNA content imaging, 48 h; Potency, µM (highest dose often 46.1 µM), inactives show at the highest dose re-replication activation, most hits filed as activators; hit rate 1.8% among 340,000; AID 624297; further: potency means the concentration at half of the fitted maximal effect; % of control where 0% means no effect; nearly all actives have a fitted effect of over 55% in size
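First, 250 cells per well were seeded. Next, compound or vehicle (23 nL) was pinned in, plates sat 48 hr at 37 C. Finally Hoechst was added for 40 min before fluorescence scanning.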
VP16 counter: Gal4-VP16 reporter inhibition counter-screen | Potency, µM (top dose mostly 53.6 µM), inactives show top-dose activity, negative = inhibition, actives largely listed as inhibitors | hit rate 3.5% among 310,000 | AID 2546 | Drosophila S2 Gal4-VP16 UAS-luciferase, luminescence, 20 h;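 further: Gal4-VP16 expression switched on by copper sulfate through the metallothionein promoter; potency means the concentration at half of the fitted maximal effect; on the % scale 0 is the no-effect control and ±100 the full control effect; nearly all actives have a fitted effect of over 50% in size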
Giardia killer: kills Giardia lamblia. Giardia lamblia trophozoite viability. activity change, % at 7.66 µM, hits read low. hit rate 0.15% among 340,000; in the data active means activity change below about -80%; inconclusive means between about -30% and that limit;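 further: parasites exposed to compound for two days anaerobically before the ATP read; on the % scale 0 is the no-effect control and ±100 the full control effect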
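Trophozoite viability was measured as ATP-dependent luminescence, read 15-30 min after reagent addition. Before that, parasites at 100 cells/well were exposed to compounds for 48 h, anaerobically, at 37 deg C.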
MCF10A rereplic: DNA re-replication induction in MCF 10a cells | MCF 10A DNA re-replication, Hoechst nuclear intensity, 48 h | Potency, µM (doses to about 46.1 µM), without a hit: at the highest dose activity, positive = re-replication, most hits filed as activators | hit rate 2.9% among 350,000 | AID 624296; further: potency means the concentration at half of the fitted maximal effect; % of control where 0% means no effect; nearly all actives have a fitted effect of over 50% in size
The depositor's hits bear a star; ? = inconclusive; · = not tested or not shown; [ ] = remark or other dose. Unless noted, the call rests on the fitted dose curve; in most records, active means well fitted curve in the direction sought with a large enough effect; inconclusive means small, poorly fitted or top-dose-only effect, or another doubt; inactive means no such curve, though single readings can be large; an effect the other way counts as inactive or inconclusive.

SMILES | RORg inh | BCR signal inh | SW480 rereplic | VP16 counter | Giardia killer | MCF10A rereplic
COc1ccccc1/C=C/C=N/NC(=O)c1ccncc1 | 5.62µM* | ? | -18.1% | 11.2µM* | 20.7 | -23.1%
Cc1cc2ncc(-c3ccc(Cl)cc3)cn2n1 | 4.1% | ? | -4.1% | -4.5% | -22.5 | 7.5%
Cc1ccc(-c2nc(-c3ccncc3)no2)cc1 | 14.1µM* | ? | -11.0% | ? | -3.0 | -1.6%
COc1cc(C(F)(F)F)nc(-c2ccccn2)n1 | -32.0% | 5.5% | ? | 1.1% | -1.6 | 5.9%
CC1CCC2C(=O)N(c3ccc(Cc4ccncc4)cc3)C(=O)C2C1 (stereo not drawn) | 11.2µM* | 2.6% | ? | 6.31µM* | -2.0 | -12.2%
COc1ccc(OC)c(-c2oc3ccccc3c(=O)c2O)c1 | 7.08µM* | -13.9% | ? | -28.5% | 1.7 | -0.3%
Cc1[nH]nc2c1C1(CCN(C(=O)c3ccccc3)CC1)C(C#N)=C(N)O2 | -2.8% | -5.6% | -2.9% | 0.8% | 5.6 | 19.5%
COc1ccc(S(=O)(=O)N2CCCC(C(=O)NCCc3ccccc3)C2)cc1 (stereo not drawn) | 35.0% | -1.7% | -19.4% | -10.8% | 3.0 | -5.2%
COc1ccc(-c2nc(-c3ccncc3)no2)c(OC)c1 | 7.94µM* | ? | -3.5% | ? | -3.9 | 2.5%
COC(=O)C(NS(N)(=O)=O)C(C)C (stereo not drawn) | -14.7% | · | · | 4.5% | -0.1 | ·
Cc1cccc(-n2ccnc2CN2CCN(C(C)C)C(CCO)C2)c1 (stereo not drawn) | ? | -7.5% | 1.1% | -5.6% | 2.6 | -6.0%
Cc1cc(/C=C2\SC(=S)NC2=O)c(C)n1-c1ccccc1 | 10µM* | 13.8% | -115.5% | ? | -15.8 | -2.3%
CC(C)CC(=O)NC(=S)Nc1ccc(N2CCOCC2)c(Cl)c1 | 7.94µM* | ? | 23.9% | ? | -4.4 | ?
CCOC(=O)C1(Cc2ccccc2)CCCN(CCO)C1 (stereo not drawn) | -5.8% | -7.3% | 2.5% | -3.8% | -3.0 | ?
Cc1ncc([N+](=O)[O-])n1CCOC(=O)Nc1ccc(Cl)c(Cl)c1 | 39.5% | 11.1% | 1.5% | -16.1% | -89.7* | 15.3%
COCCCNC(=S)N/N=C/c1ccc2ccccc2c1 | 4.47µM* | ? | 3.8% | 17.8µM* | -29.3 | -1.4%
CN(CC(=O)Nc1cccc(F)c1)C(=O)c1ccc2c(c1)CC(c1ccccc1)OC2=O (stereo not drawn) | · | ? | 18.4µM* | · | 0.9 | 18.4µM*
COc1ccc(NC(=O)COC(=O)CCc2cc(OC)c(OC)c(OC)c2)c([N+](=O)[O-])c1 | 21.5% | -19.5% | -4.6% | -3.5% | 4.4 | -0.3%
O=C1CCCC(O)=C1N=Nc1c(Cl)cc(Cl)cc1Cl | 11.2µM* | ? | -9.4% | ? | -0.7 | -3.2%
CCCCn1nc(C(=O)Nc2ccc3c(c2)OCCO3)c2ccccc2c1=O | · | ? | -30.5% | · | 4.0 | ?
S=C(NCC1CCCO1)Nc1ccc(Cl)cc1 (stereo not drawn) | 10µM* | -0.8% | 0.5% | ? | -12.0 | 6.6%
CC(=O)Nc1ccc(S(=O)(=O)Nc2nnc(CC(C)(C)C)s2)cc1 | 7.2% | ? | -7.5% | -0.5% | -0.7 | -3.3%
Cc1ccc(C)c(-c2csc(NC(=O)c3cnccn3)n2)c1 | 0.501µM* | ? | -2.2% | 1.26µM* | 16.7 | -1.5%
S=C(NCCC(c1ccccc1)c1ccccc1)Nc1cccc(Cl)c1 | 5.01µM* | ? | -2.3%[9.22 µM] | 15.8µM* | -15.4 | ?
CC(=O)c1ccc(NC(=O)CCCN2C(=O)/C(=C/C(C)=C/c3ccccc3)SC2=S)cc1 | 11.2µM* | ? | 3.4% | ? | 1.7 | -3.3%
SMILES | RORg inh | BCR signal inh | SW480 rereplic | VP16 counter | Giardia killer | MCF10A rereplic
Cc1ccc(-c2nnc(NC(=O)Cc3ccc(F)cc3)o2)c(C)c1 | 1.41µM* | 1.6% | ? | 1.26µM* | 12.4 | 3.9%
O=C(/C=C/c1ccccn1)c1cc(Cl)cc(Cl)c1O | 4.9% | -2.3% | 16.4µM* | -2.6% | 13.4 | 20.6µM*
OCC1(Cc2ccc(F)cc2)CCCN(CCc2ccccc2)C1 (stereo not drawn) | -14.6% | ? | -0.6% | -5.2% | 8.6 | ?
Oc1ccccc1C(Nc1nccs1)c1ccc2cccnc2c1O (stereo not drawn) | ? | ? | -3.5% | 5.01µM* | 7.9 | ?
COC(=O)c1ccc2c(=O)n(Cc3ccc(C(=O)NCCCN4CCC(C)CC4)cc3)c(=S)[nH]c2c1 | ? | ? | ? | ? | 55.6 | 15.2%
N#Cc1ccccc1OCC(=O)OCC(=O)N1CCN(C(=O)c2ccco2)CC1 | -1.5% | 0.8% | -1.3% | 10.1% | -19.2 | 3.2%
N#CCOc1ccccc1CNC[C@H]1O[C@@H](n2cnc(C(N)=O)n2)[C@H](O)[C@@H]1O | · | · | 1.3% | · | -13.4 | 1.7%
O=C(Oc1ccccc1C(=S)N1CCOCC1)c1cccc([N+](=O)[O-])c1 | 37.0% | -6.4% | 0.9% | 12.8% | 7.2 | 5.3%
CC(C)Cn1c(N)c(C(=O)CSc2ncn[nH]2)c(=O)n(C)c1=O | · | · | ? | · | 6.7 | -12.2%
O=C(COc1ccc(Cl)cc1Cl)NNC(=S)NC(=O)c1ccco1 | 11.2µM* | ? | -15.7% | ? | 8.2 | 13.1%
O=C(NC(=S)Nc1ccc(N2CCCCC2)c(Cl)c1)c1ccc2c(c1)OCCO2 | 3.16µM* | 0.1% | ? | 6.31µM* | 11.0 | 9.2µM*
c1csc(-c2noc(COc3ccc4c(c3)CCCC4)n2)c1 | ? | 11.3% | 7.5% | 6.5% | 3.3 | 14.6µM*
CCOC(=O)c1c(NC(NC(C)=O)C(Cl)(Cl)Cl)sc2c1CCCC2 (stereo not drawn) | ? | ? | 7.8% | -16.2% | 4.8 | 20.6µM*
COc1ccc(-n2c(C)cc(/C=C3\SC(=S)NC3=O)c2C)cc1 | -2.6% | 27.5% | -4.1% | -9.6% | 1.1 | 9.9%
CCn1c(-c2nn(C)c(C)c2Cl)n[nH]c1=S | ? | -4.4% | -1.3% | ? | -22.1 | 2.7%
CC(=O)Oc1cccc(N2C(=O)c3ccc(C(=O)Nc4cccnc4)cc3C2=O)c1 | 6.3% | -3.5% | -1.5% | -0.4% | ? | 1.5%
O=C(NC1CCCC(C(F)(F)F)C1)c1ccc([N+](=O)[O-])o1 (stereo not drawn) | · | -10.2% | 31.8% | · | -90.7* | 6.51µM*
COc1ccc(CC(=O)NCC2(N3CCCCC3)CCCCC2)cc1 | -0.3% | 4.6% | 23.1µM* | 7.3% | -0.7 | ?
N#Cc1cc(-c2ccccc2)nc(NN)n1 | ? | ? | ? | -18.7% | -0.6 | 15.9%
